# DT40 TDP1 CPT – growth inhibition of DT40 Tdp1-/-;hTDP1 cells with camptothecin (screen for TDP1 inhibitors); chicken DT40 Tdp1-/-;hTDP1 cells + 20 nM CPT, ATP luminescence, 48 h; Potency, µM (highest dose often 46.2 µM), inactives show top-dose activity change, negative = growth inhibition, usual class: inhibitors; 420,000 tested, 12% active; further: potency means the concentration at half of the fitted maximal effect; nearly all actives have a fitted effect of over 55% in size
#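 Cell growth measured by CellTiter-Glo luminescence after a minimum 48 h, 37 C compound exposure with 20 nM CPT in Tdp1-knockout DT40 cells stably expressing hTDP1, seeded 400/well; qHTS titration format.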
# TDP1 cell noCPT – qHTS for Inhibitors of human tyrosyl-DNA phosphodiesterase 1 (TDP1): qHTS in cells in absence of CPT; DT40 Tdp1-/- hTDP1 cells, no CPT, ATP luminescence, 48 h; Potency, µM (top dose mostly 46.2 µM), without a hit: top-dose activity change, negative = growth inhibition, usual class: inhibitors; 420,000 tested, 15% active; AID 686978, 2013; further: potency means the concentration at half of the fitted maximal effect; nearly all actives have a fitted effect of over 55% in size
#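 No-CPT arm: Tdp1-/-;hTDP1 DT40 cells (400/well) plus compounds, incubated ≥48 hr at 37 °C. Readout CellTiter-Glo luminescence.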
# HT1080NT lethal – kills 2HG-producing HT-1080-NT fibrosarcoma cells; HT-1080-NT fibrosarcoma viability, CellTiter-Glo ATP luminescence, 48 h; Potency, µM (highest dose often 46.1 µM), without a hit: top-dose activity, negative = less viability, usual class: cytotoxic; 360,000 tested, 1.6% active; AID 686970;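 further: NT is the 2HG producing partner of a matched IDH1 knockdown line; potency means the concentration at half of the fitted maximal effect; 0% = DMSO-treated cells and -100% = media-only wells without cells; nearly all actives have a fitted effect of over 55% in size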
#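 Read-out is CellTiter-Glo luminescence after 10 minutes at room temperature, following 48 hours' compound treatment of HT-1080-NT cells (750 cells/well, RPMI, 5% FBS, 37 degrees C).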
# HT1080 IDH1KD tx – kills HT-1080 cells with IDH1 knockdown | HT-1080 IDH1 knockdown viability, ATP luminescence, 48 h | Potency, µM (series often up to 46.1 µM), inactives show top-dose activity, negative = toxicity, usual class: cytotoxic | 360,000 tested, 2% active;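 further: potency means the concentration at half of the fitted maximal effect; 0% = DMSO wells and -100% = cell-free medium wells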
#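 % activity derives from luminescence (CellTiter-Glo), normalised to DMSO and no-cell wells. HT-1080-IDH1KD cells, 750/well, had 48 h compound exposure at 37 °C.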
# ELG1 repair inh – blocks ELG1-dependent DNA repair in HEK293T cells. HEK293T ELG1-luciferase reporter, luminescence, 16 h; DNA damage induced by 5-fluorouridine. Potency, µM (top dose mostly 46.1 µM), without a hit: at the top dose activity change, negative = inhibition, most hits filed as inhibitors. 330,000 tested, 2.3% active; further: potency means the concentration at half of the fitted maximal effect; nearly all actives have a fitted effect of over 55% in size
#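 5-Fluorouridine DNA damage + compound/DMSO, 2,000 cells/well, 16 h, 37 °C/5% CO2. ONE-Glo, 30 min RT, luminescence. Readout = decrease in reporter signal.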
# IL-1B inflam inh – blocks inflammasome-driven IL-1 beta release | THP-1 LPS/ATP IL-1B secretion, AlphaLISA, 16 h; stronger effect = lower value | activity change, % at 57.5 µM | 360,000 tested, 4.7% active | AID 743279; in the data active means activity change below about -50%; inconclusive means mostly about -30% to -49%
#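 THP-1 cells pretreated 1 hr with compounds (up to 57.5 uM final), then stimulated with LPS (250 ng/mL final) plus ATP (1.25 mM final); secreted IL-1B measured by AlphaLISA after 16 hr, decreased signal indicating inhibition.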
# * hit, by the source's call; ? = inconclusive; · = no result shown; [ ] = another dose, or the depositor's remark. An excerpt weighted towards active compounds, which were near 19% of everything screened. Unless noted, the call rests on the fitted dose curve; in most records, active means well fitted curve in the direction sought with a large enough effect; inconclusive means small, poorly fitted or top-dose-only effect, or another doubt; inactive means no such curve, though single readings can be large; an effect the other way counts as inactive or inconclusive. Unless noted, on the % scale 0 is the no-effect control and ±100 the full control effect.
SMILES,DT40 TDP1 CPT,TDP1 cell noCPT,HT1080NT lethal,HT1080 IDH1KD tx,ELG1 repair inh,IL-1B inflam inh
COc1ccc(-c2onc3ccc(C(=O)/C=C/N(C)C)cc23)cc1,13µM*,21µM*,-19%,1%,-11%,-3
COC(=O)c1ccc(NC(=O)c2nc(SCc3ccccc3F)ncc2Cl)cc1,?,18µM*,·,·,·,·
CCN(CC)c1ccc(N2C(=NC(=O)C3CC3)SC3CS(=O)(=O)CC32)cc1 (stereo not given),-1%,19%,3%,4%,1%,12
CN(C)c1ccc(/C=N/NC(=O)CN(c2cccc(Cl)c2)S(C)(=O)=O)cc1Br,26µM*,16µM*,?,?,21µM*,-50*
COc1cccc(C(=O)Nc2cc(NC(=O)c3ccco3)ccc2OC)c1,18µM*,?,13%,15%,?,-10
COc1cccc(-c2cnc(C(O)c3ccc(OC)c(F)c3)[nH]2)c1 (stereo not given),?,-17%,23%,11%,·,-2
O=C(CN(C(=O)CNC(=O)c1ccco1)c1ccc(F)cc1)NC1CCCCC1,7%,-13%,18%,18%,-2%,-12
Cc1cc(CN(Nc2ccccc2)c2ccccc2)cc(C)n1,?,15µM*,-5%,-4%,·,44
Cc1cccc2cc(/C=C/C(=O)c3ccco3)c(Cl)nc12,4.6µM*,8.2µM*,0%,-13%,1%,-5
COCCOC(=O)c1c(C)n(C)c2ccc(OC(=O)c3c(OC)cccc3OC)cc12,?,16µM*,-20%,-10%,?,27
COc1ccc(C(=O)N/C(=C\c2cn(S(=O)(=O)N(C)C)c3ccccc23)C(=O)N2CCCC2)cc1,?,-35%,-14%,-13%,·,8
COc1ccc(NS(=O)(=O)c2ccc(N3CCOCC3)c(NC(=O)c3ccccc3Cl)c2)cc1,-15%,?,-8%,0%,-9%,0
CCOC(=O)C1CCCN(C(=O)c2cc(Nc3ccc(OC)c(OC)c3)nc3ccccc23)C1 (stereo not given),?,16µM*,0%,-12%,?,-93*
O=C(Nc1ccc(S(=O)(=O)N2CCOCC2)cc1)c1ccc(F)cc1,6%,-27%,-21%,2%,?,-14
Cc1ccc(N(C(=O)c2cc3ccccc3oc2=O)C2C=CS(=O)(=O)C2)cc1 (stereo not given),16%,-5%,20%,17%,5%,-8
CC(C)(C)c1ccc(C(=O)N/N=C/c2ccccn2)cc1,9.2µM*,5.8µM*,?,?,?,161
Cc1ccc(S(=O)(=O)Nc2cc3c(cc2C)n(C)c(=O)c(=O)n3C)cc1,-21%,?,·,·,·,·
O=C(Nc1csc([N+](=O)[O-])c1)Nc1ccccc1Cl,21µM*,23µM*,?,?,-13%,-98*
Cc1ccc(N(CC(=O)N2CCN(c3cc(Cl)ccc3C)CC2)S(=O)(=O)c2c(C)noc2C)cc1,21µM*,9.2µM*,·,·,·,·
Cc1ccc(-c2nn(-c3ccccc3)cc2C(=O)Nc2ccc(C(=O)O)cc2)cc1,-22%,?,-12%,-3%,?,-10
CC1c2ccsc2CCN1C(=O)NC(=O)c1ccc(Cl)cc1 (stereo not given),-7%,?,3%,-7%,5%,·
CSc1cccc(NC(=O)/C=C/c2ccco2)c1,23µM*,?,-1%,1%,?,-5
O=c1c2ccccc2[nH]c(=S)n1CCCN1CCN(c2ccccc2F)CC1,2.9µM*,?,5%,-22%,-9%,-19
CCC(C)(C)n1nnnc1C(C(C)C)N(CCN1CCOCC1)Cc1cc2cccc(C)c2[nH]c1=O (stereo not given),18µM*,-25%,-1%,?,-20%,-17
CCOC(=O)C1CCN(C(=O)c2ccc(NC(=O)c3nsc4ccccc34)cc2)CC1,21µM*,?,·,·,·,·
SMILES,DT40 TDP1 CPT,TDP1 cell noCPT,HT1080NT lethal,HT1080 IDH1KD tx,ELG1 repair inh,IL-1B inflam inh
COc1ccc(C(=O)N/C(=C\c2cn(S(=O)(=O)N(C)C)c3ccccc23)C(=O)NCCN2CCOCC2)cc1,5%,11%,0%,3%,-9%,34
Cc1nc2scc(C)n2c(=O)c1S(=O)(=O)NCCc1ccccc1,?,?,8%,2%,0%,48
COC(=O)[C@]1(Cc2ccccc2)N[C@H](c2ccc(-c3cccc(Cl)c3)cc2)[C@@H]2C(=O)N(C)C(=O)[C@@H]21,16µM*,?,?,0%,-2%,?
CSc1cccc(NC(=S)N(CCCN2CCCC2)Cc2cccn2Cc2ccc(Cl)cc2)c1,?,9.2µM*,18µM*,?,-24%,?
O=C(NCc1ccccc1)c1cccc(NC(=O)C2CCC2)c1,0%,-13%,5%,1%,·,7
Cc1ccsc1C(=O)N(C)C1CCS(=O)(=O)C1 (stereo not given),3%,14%,0%[9.24 µM],2%,?,7
CC1(C(=O)NC(=S)NNC(=O)c2ccncc2)CCCCC1,13µM*,16µM*,-19%,?,-3%,15
COc1cccc(/C=N/NC(=O)c2cnccn2)c1O,?,?,?,16µM*,0%,76
COc1ccc(C(=O)NCC(c2ccco2)N2CCc3ccccc32)cc1 (stereo not given),3.7µM*,2.6µM*,4.1µM*,5.8µM*,27%,64
O=S(=O)(Nc1ncnc2scc(-c3ccc(F)cc3)c12)c1cc(F)ccc1F,?,29µM*,-12%,-1%,-12%,72
CN(C)c1ccc(/C=C2\Oc3ccc(C#Cc4cccc(N)c4)cc3C2=O)cc1,?,-46%,2%,3%,1%,-18
CC1=CN2C(=N)/C(=C/c3ccc(C)o3)C(=O)N=C2S1,2%,-5%,3%,0%,?,11
CCCCCCc1ccc(N2C[C@H](Cc3ccccc3)[C@@H](CC(=O)NCc3ccc(OC)cc3)C2=O)cc1,13µM*,13µM*,-25%,-6%,-5%,0
N/C(=N\NS(=O)(=O)c1ccccc1C(F)(F)F)c1ccccn1,3%,-17%,6%,-1%,?,0
CC(C)[C@H](N)C(=O)N1CCC(C(=O)N[C@@H](Cc2ccccc2)C(=O)NCc2ccc(F)cc2)CC1,-1%,0%,2%,-1%,2%,-4
COCCN(CCOc1cc(C)cc(C)c1)Cc1ccc(Cl)cc1,?,-19%,1%,-10%,-11%,7

# Bioassay records deposited in PubChem by National Center for Advancing Translational Sciences (NCATS).
